Shiga toxin inh = A qHTS for Small Molecule Inhibitors of Shiga Toxin. AID 2315, 2010. inhibition, % at 38.7 µM. Vero cells, Shiga toxin protein synthesis inhibition reporter. 290,000 compounds, 9.2% hits; in the data active = inhibition mostly above about 28%, no sharp cut-off; inactive = mostly below about 43%
Pf growth 48h = Primary qHTS for delayed death inhibitors of the malarial parasite plastid, 48 hour incubation | AID 504832, 2011 | 310,000 compounds, 5.9% hits | P. falciparum luciferase growth in erythrocytes, 48 h | Potency, µM (series often up to 28.7 µM), actives largely listed as inhibitors
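Cell-based growth assay: transgenic P. falciparum expressing firefly luciferase, cultured in red cells within RPMI 1640 containing 0.5% w/v Albumax, 24 mM bicarbonate and gentamycin. A drop in luciferase activity indicates inhibition.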
HCV inhibitor = qHTS Assay for Inhibitors of Hepatitis C Virus (HCV); Huh7.5.1 HCVcc-Cre infection, luciferase reporter, 44 h; Potency, µM (highest dose often 41.8 µM), hits mostly inhibitors; 340,000 compounds, 3.4% hits; AID 651820, 2012
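HCVcc-Cre virus at an moi near 0.5 was added right after compound to cells cultured 4 h from seeding (1,000 cells/well). Luciferase activity was determined 44 h later, 15 min after substrate addition at RT.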
HCMV antiviral = qHTS Assay for inhibitors of the human cytomegalovirus (HCMV). HFF cells, HCMV-luciferase reporter, 72 h; stronger effect = lower value. activity change, negative = inhibition, % at 57.5 µM. 410,000 compounds, 4.5% hits; in the data active = activity change below about -60%; inconclusive = no clear call, values can overlap the other calls; inactive = above about -39%
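Two-dose cell screen: HFF monolayers treated with compounds and infected with luciferase-expressing HCMV at 1 PFU/cell, 72 h at 37C, then lysed for luciferase measurement.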
Cycloheximide cs = Cycloheximide Counterscreen for Small Molecule Inhibitors of Shiga Toxin | 300,000 compounds, 12% hits | cell reporter, cycloheximide protein synthesis inhibition counterscreen | max response, %; in the data active = max response mostly above about 13%, no sharp cut-off; inactive = mostly below about 14%; note: read at 38.3 µM for the half of the compounds with a filed dose
Pf growth 96h = Primary qHTS for delayed death inhibitors of the malarial parasite plastid, 96 hour incubation; P. falciparum luciferase reporter growth, 96 h; AID 504834, 2011; Potency, µM (highest dose often 28.7 µM), usual class: inhibitors; 320,000 compounds, 6.9% hits
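Compounds incubated with erythrocytes infected by luciferase-expressing P. falciparum (2% hematocrit, 0.05% parasitemia final) for 96 hours, 37 C in 5% CO2. Growth inhibition scored as decreased luciferase luminescence.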
Each line names hits and unclear results; the compound was inactive in the other large screens. Hits are enriched below; roughly 21% of the tested compounds scored in any of these assays. Unless noted, calls come from the whole dose curve; as a rule, active = well fitted inhibition curve with a large enough effect; inconclusive = small, poorly fitted or top-dose-only effect, or another doubt; inactive = no such curve, though single readings can be large or run the other way.

Cc1ccc(CN(C(=O)COc2ccccc2[N+](=O)[O-])c2ccccn2)o1	none (no result: Shiga toxin inh, Pf growth 48h, HCV inhibitor, Cycloheximide cs, Pf growth 96h)
CCCCN1C(=O)C(O)(CC(=O)c2ccc(C)cc2C)c2cc(Br)ccc21 (stereo not given)	none (no result: Shiga toxin inh, Pf growth 48h, HCV inhibitor, Cycloheximide cs, Pf growth 96h)
Cc1cc2c(cc1S(=O)(=O)N(C)Cc1ccccc1)n(C)c(=O)c(=O)n2C	none
COc1ccccc1OCC(=O)N1CCCCCC1	none (no result: Shiga toxin inh, Pf growth 48h, HCV inhibitor, Cycloheximide cs, Pf growth 96h)
O=C(NN1CCOCC1)c1cccc(Cl)c1	Pf growth 96h inconclusive
COc1ccc(Cn2c(C(=O)O)c(CNCCc3ccco3)c3ccc(OC)cc32)cc1	none (no result: Shiga toxin inh, Pf growth 48h, HCV inhibitor, Cycloheximide cs, Pf growth 96h)
CCn1nc(-c2cccs2)nc2c(=O)n(C)c(=O)nc1-2	Shiga toxin inh 26, HCV inhibitor 0.56µM, Cycloheximide cs 26 (no result: HCMV antiviral, Pf growth 96h)
O=C(Nc1oc2ccccc2c(=O)c1-c1ccc2c(c1)OCO2)c1ccco1	none (no result: Shiga toxin inh, Pf growth 48h, HCV inhibitor, Cycloheximide cs, Pf growth 96h)
N/C(CS(=O)(=O)c1ccccc1)=N\OC(=O)c1ccc(F)cc1	Shiga toxin inh 109.4, Cycloheximide cs 27.8
Cc1ccc(CNC(=O)Cn2c(=O)cc(C)c3c(C)nn(-c4cccc(F)c4)c32)cc1	none (no result: Shiga toxin inh, Pf growth 48h, HCV inhibitor, Cycloheximide cs, Pf growth 96h)
CC(=O)c1c(C)[nH]c(C(=O)CSc2nnc(C)s2)c1C	Shiga toxin inh 92, Cycloheximide cs 44
O=C(Cn1ccsc1=NC(=O)c1ccco1)c1ccccc1	Cycloheximide cs 24
COc1ccc(C2C(C(=O)c3ccccc3)N3c4ccccc4C=CC3C2[N+](=O)[O-])cc1 (stereo not given)	Pf growth 48h inconclusive, Cycloheximide cs 22.4, Pf growth 96h 9.28µM
O=C(Nc1ccc(F)cc1)N1CCCCCC1	Shiga toxin inh 31, Cycloheximide cs 15
Cc1ccc(C(=O)Nc2cccc3cccnc23)cc1C	Cycloheximide cs 29 (no result: Shiga toxin inh)
COc1ccc(OCc2cc(C(=O)N3CCCC(O)C3)no2)c2ccccc12 (stereo not given)	Shiga toxin inh 121.6, Cycloheximide cs 55.4, Pf growth 96h inconclusive
COc1ccccc1CC1(C)C(=O)Nc2ccc(S(=O)(=O)NC3CCCCC3)cc21 (stereo not given)	none (no result: Shiga toxin inh, Pf growth 48h, HCV inhibitor, Cycloheximide cs, Pf growth 96h)
Cn1c(-c2ccc(F)cc2)cnc1NCc1ccc(F)cc1	Pf growth 48h inconclusive, Pf growth 96h inconclusive
CC1Cc2ccccc2N1C(=O)CSc1nnnn1C1CCCC1 (stereo not given)	none
CCOC(=O)N1CCN(C(=O)CN2C(=O)CC(C)(C)S(=O)(=O)c3ccccc32)CC1	Pf growth 96h 3.29µM (no result: Pf growth 48h)
Cc1cccc(-n2c(SCC(=O)N3CC(=O)Nc4ccccc43)nc3ccccc3c2=O)c1	Pf growth 48h 13.1µM, HCMV antiviral -62.1, Pf growth 96h inconclusive
COc1ccc(CNC(=O)CN(C)S(=O)(=O)c2ccc(Br)s2)cc1	Cycloheximide cs 23
COc1ccc2ccc(=O)oc2c1	none
Cc1ccc(N2C(=O)N(CC(=O)C(C)(C)C)c3ccccc3S2(=O)=O)cc1C	none (no result: Shiga toxin inh, Pf growth 48h, HCV inhibitor, Cycloheximide cs, Pf growth 96h)
O=[N+]([O-])c1cccnc1N1CCN(c2ccccc2F)CC1	HCMV antiviral -61, Cycloheximide cs 18
CC12CS(=O)(=O)CC1SC(=S)N2Cc1ccccc1 (stereo not given)	none
COc1ccc(S(=O)(=O)N(C)C[C@H]2Oc3c(NS(=O)(=O)c4ccc(F)cc4)cccc3C(=O)N([C@H](C)CO)C[C@@H]2C)cc1	none (no result: Shiga toxin inh, Pf growth 48h, Cycloheximide cs, Pf growth 96h)
COc1cc(OC)cc(C(=O)NCC(=O)NC(C)c2ccccc2)c1 (stereo not given)	none
Cc1ccc2c(CNCCc3ccco3)c(C(=O)O)n(Cc3ccc(F)cc3)c2c1	HCMV antiviral -109 (no result: Shiga toxin inh, Pf growth 48h, HCV inhibitor, Cycloheximide cs, Pf growth 96h)
CCCCCCN(C(=O)CCCCCN1C(=O)NC(c2ccc(-c3ccccc3)cc2)C(C(=O)OCc2ccccc2)=C1C)C(C(=O)NCCCC)c1ccc(OCC(=O)OC)cc1 (stereo not given)	Pf growth 48h inconclusive, Pf growth 96h 4.65µM (no result: HCMV antiviral)
COc1ccc(NS(=O)(=O)c2cccc(C(=O)NNC(=O)CNC(=O)c3ccc(C)cc3)c2)cc1	none (no result: Shiga toxin inh, Cycloheximide cs)
N#CC(C#N)=c1ccc2c(c1)N1C3=C(CCCC3)CC3CCCCC31N=2 (stereo not given)	Pf growth 48h inconclusive, HCMV antiviral -95
Cc1ccc2nc(-c3cccc(Cl)c3)c(Cc3ccccc3C(F)(F)F)n2c1	none (no result: Shiga toxin inh, Pf growth 48h, HCV inhibitor, Cycloheximide cs, Pf growth 96h)
COc1cc(C2CC(=O)N(CC(=O)NCc3ccco3)c3ccccc3S2)cc(OC)c1OC (stereo not given)	Pf growth 48h 10.4µM, HCV inhibitor inconclusive
CC(=O)N1c2ccc(S(=O)(=O)NCC3CCC(C(=O)NC4CCC(C)CC4)CC3)cc2CC1C (stereo not given)	Pf growth 48h 13.1µM, HCV inhibitor inconclusive, Pf growth 96h inconclusive
O=C(Nc1cc(Cl)ccc1Cl)c1noc2c1CCCC2	none
CC(=O)N1N=C(c2ccccc2)CC1c1cn(Cc2ccccc2)c2ccccc12 (stereo not given)	Pf growth 48h inconclusive, HCV inhibitor 25µM, HCMV antiviral -87, Pf growth 96h inconclusive
N#C/C(=C(/O)c1ccc(C(=O)c2ccccc2)cc1)c1nc2ccccc2[nH]1	none
N#Cc1c(-c2ccc(Cl)cc2)c2c([nH]c1=O)-c1ccccc1OC2	none
CC1CCN(C(=O)Cn2c(SCC(=O)Nc3ccc(F)cc3)nc3ccccc32)CC1	none (no result: Shiga toxin inh, Pf growth 48h, HCV inhibitor, Cycloheximide cs, Pf growth 96h)
Cc1ccc(NC(=O)CN(C)C(=O)COC(=O)[C@@H](NC(=O)c2ccccc2F)C(C)C)cc1	HCMV antiviral inconclusive (no result: Shiga toxin inh, Pf growth 48h, Cycloheximide cs, Pf growth 96h)
CCC(Oc1ccc(C)cc1)C(=O)Nc1ccc(S(=O)(=O)Nc2cc(C)on2)cc1 (stereo not given)	Pf growth 96h 8.28µM
COc1ccc(CCNC(=O)CCn2c(=O)c3ccccc3n(Cc3ccccc3F)c2=O)cc1OC	none (no result: Shiga toxin inh, Pf growth 48h, HCV inhibitor, Cycloheximide cs, Pf growth 96h)
COc1ccc(CNc2nc(-c3ccco3)nn2C(=O)CC(C)C)cc1	none (no result: Shiga toxin inh, Pf growth 48h, HCV inhibitor, Cycloheximide cs, Pf growth 96h)
CCC(=O)c1ccc(OCC(=O)OCC(=O)NCCCc2ccccc2)cc1	Pf growth 96h inconclusive (no result: Shiga toxin inh, Cycloheximide cs)
COc1ccc(S(=O)(=O)N(C)CC(=O)NCCN2CCOCC2)cc1Cl	none
CCC(C)c1ccc(NC(=S)Nc2ccc(OC)cc2C)cc1 (stereo not given)	Shiga toxin inh 61.7, HCV inhibitor inconclusive, Cycloheximide cs 30.0, Pf growth 96h inconclusive
Cc1ccccc1NC(=O)n1ncc2cc(Cl)ccc21	Cycloheximide cs 21
O=C(C1CC1)N1CCN(c2ccnc3cc(Cl)ccc23)CC1	HCMV antiviral inconclusive, Pf growth 96h 7.4µM
Cc1ccc(NC(=S)Nc2cccc3ccccc23)cc1	Shiga toxin inh 78, Pf growth 48h inconclusive, Cycloheximide cs 90
COc1ccc(OC)c(N(CCN2C(=O)c3ccccc3C2=O)C(=O)CCl)c1	HCMV antiviral -97.7 (no result: Shiga toxin inh, Pf growth 48h, HCV inhibitor, Cycloheximide cs, Pf growth 96h)
Cc1cccc(C(=O)Nc2ccc3c(c2)ncn3C)c1	Shiga toxin inh 69, Cycloheximide cs 51

Assay outcomes deposited in PubChem BioAssay by National Center for Advancing Translational Sciences (NCATS).
